Legend:
Assay in all cases: log2 ratio of Biotin-Ahx-Ub-VS probe labelling (fragment/DMSO); higher = less target engagement (more negative = stronger competition), active = hit call of the paper (q ≤ 0.05, log2 ratio ≤ -1)
Conditions in all cases: compound concentration: 200 uM; treatment time: 3 h
ALG13 = target: T1, ALG13 (UniProt Q9NP73)
T1 sequence (whole entry): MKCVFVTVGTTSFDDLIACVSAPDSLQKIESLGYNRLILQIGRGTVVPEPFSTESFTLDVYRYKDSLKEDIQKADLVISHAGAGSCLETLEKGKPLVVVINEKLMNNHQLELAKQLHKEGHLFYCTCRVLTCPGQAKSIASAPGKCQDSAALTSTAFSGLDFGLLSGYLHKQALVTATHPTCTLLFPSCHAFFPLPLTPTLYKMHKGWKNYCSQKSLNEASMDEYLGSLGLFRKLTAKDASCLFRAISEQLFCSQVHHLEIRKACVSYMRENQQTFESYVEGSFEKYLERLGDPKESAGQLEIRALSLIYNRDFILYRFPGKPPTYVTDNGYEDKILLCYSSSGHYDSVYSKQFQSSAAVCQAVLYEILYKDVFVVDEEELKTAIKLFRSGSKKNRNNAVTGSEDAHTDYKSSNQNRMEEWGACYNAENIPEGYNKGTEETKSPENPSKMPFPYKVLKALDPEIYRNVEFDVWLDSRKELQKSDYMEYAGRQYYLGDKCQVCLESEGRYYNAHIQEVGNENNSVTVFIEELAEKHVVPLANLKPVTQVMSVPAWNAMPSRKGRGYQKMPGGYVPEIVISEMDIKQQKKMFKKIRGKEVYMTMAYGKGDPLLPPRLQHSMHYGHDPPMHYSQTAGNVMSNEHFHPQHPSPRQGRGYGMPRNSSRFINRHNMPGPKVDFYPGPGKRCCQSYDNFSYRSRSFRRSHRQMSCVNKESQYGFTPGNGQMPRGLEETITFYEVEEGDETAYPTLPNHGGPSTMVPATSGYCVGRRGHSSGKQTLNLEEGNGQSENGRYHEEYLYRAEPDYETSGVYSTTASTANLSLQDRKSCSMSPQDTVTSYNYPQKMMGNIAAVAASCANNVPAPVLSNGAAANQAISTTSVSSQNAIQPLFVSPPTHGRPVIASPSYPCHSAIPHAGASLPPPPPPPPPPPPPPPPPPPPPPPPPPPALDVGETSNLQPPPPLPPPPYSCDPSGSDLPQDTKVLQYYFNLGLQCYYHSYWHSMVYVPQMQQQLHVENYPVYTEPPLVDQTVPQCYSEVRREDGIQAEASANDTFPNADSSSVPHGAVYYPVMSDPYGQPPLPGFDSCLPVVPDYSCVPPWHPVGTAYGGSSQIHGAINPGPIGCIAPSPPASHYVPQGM
Method in brief: (§1)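 Fragment (200 µM) or vehicle was incubated for 3 h with triplicate HEK293T lysate samples of 495 µg, which were then treated with Biotin-Ahx-Ub-VS at 0.5 µM final for 1 h. Labelled DUBs were enriched on NeutrAvidin, digested with LysC and trypsin, and analysed by diaPASEF LC-MS/MS. Values are average log2 fragment/vehicle ratios from an unpaired t-test on global-median-normalised Spectronaut label-free quantities, using proteins with ≥2 unique peptides.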

ATXN3 = ATXN3 (UniProt P54252)
Chain of ATXN3 (P54252 whole entry): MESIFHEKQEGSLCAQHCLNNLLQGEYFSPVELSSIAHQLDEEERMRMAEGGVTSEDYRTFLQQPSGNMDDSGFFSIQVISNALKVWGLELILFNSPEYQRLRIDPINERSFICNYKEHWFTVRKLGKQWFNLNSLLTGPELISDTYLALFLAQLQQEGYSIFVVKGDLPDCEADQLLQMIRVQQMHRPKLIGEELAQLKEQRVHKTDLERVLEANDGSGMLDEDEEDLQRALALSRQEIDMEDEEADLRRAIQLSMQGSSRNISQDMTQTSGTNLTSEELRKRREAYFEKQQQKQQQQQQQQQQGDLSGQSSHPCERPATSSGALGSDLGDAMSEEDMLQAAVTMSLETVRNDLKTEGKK
Method in brief: as §1

BAP1 = target: T2, BAP1 (UniProt Q92560)
T2 sequence (whole entry): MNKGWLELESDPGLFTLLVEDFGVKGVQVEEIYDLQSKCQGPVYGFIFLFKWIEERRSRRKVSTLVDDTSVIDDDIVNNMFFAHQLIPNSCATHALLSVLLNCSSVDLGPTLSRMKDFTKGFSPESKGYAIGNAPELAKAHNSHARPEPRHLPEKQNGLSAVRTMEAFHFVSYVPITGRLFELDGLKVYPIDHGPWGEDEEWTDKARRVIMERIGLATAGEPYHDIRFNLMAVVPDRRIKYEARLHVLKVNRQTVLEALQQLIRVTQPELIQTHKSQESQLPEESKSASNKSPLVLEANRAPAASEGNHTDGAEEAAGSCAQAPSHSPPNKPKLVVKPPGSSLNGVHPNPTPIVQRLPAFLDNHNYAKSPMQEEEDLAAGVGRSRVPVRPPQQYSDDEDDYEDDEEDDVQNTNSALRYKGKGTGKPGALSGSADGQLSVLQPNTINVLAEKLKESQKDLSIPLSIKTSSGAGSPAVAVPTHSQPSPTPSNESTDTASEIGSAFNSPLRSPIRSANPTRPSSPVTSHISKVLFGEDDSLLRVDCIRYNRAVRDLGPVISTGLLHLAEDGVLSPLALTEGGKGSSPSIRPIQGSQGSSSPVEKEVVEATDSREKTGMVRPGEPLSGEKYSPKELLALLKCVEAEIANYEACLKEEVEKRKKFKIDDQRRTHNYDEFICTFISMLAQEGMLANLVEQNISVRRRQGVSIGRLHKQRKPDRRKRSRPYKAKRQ
Method in brief: as §1

EIF3F = EIF3F (UniProt O00303)
Chain of EIF3F (O00303 whole entry): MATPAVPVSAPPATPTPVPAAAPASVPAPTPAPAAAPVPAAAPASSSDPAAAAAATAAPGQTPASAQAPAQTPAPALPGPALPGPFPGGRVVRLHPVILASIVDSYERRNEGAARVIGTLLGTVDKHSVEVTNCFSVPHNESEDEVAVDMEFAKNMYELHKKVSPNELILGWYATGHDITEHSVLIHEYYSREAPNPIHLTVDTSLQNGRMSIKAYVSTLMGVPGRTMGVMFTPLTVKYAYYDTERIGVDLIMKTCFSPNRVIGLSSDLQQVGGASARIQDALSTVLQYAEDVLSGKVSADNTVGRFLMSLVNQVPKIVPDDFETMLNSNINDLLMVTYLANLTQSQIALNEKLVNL
Method in brief: as §1

EIF3H = EIF3H (UniProt O15372)
Chain of EIF3H (O15372 whole entry): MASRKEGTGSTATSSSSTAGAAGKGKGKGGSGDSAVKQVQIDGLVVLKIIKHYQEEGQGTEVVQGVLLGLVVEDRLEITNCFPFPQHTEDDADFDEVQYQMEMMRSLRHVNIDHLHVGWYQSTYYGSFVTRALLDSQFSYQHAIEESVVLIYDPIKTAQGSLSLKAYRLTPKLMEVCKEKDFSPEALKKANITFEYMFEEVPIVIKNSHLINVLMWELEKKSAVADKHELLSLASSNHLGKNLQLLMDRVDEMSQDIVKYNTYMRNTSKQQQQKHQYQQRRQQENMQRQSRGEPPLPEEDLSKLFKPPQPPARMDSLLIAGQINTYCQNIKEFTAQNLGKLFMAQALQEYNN
Method in brief: as §1

FAM105A = target: T3, FAM105A (UniProt Q9NUU6)
T3 sequence (whole entry): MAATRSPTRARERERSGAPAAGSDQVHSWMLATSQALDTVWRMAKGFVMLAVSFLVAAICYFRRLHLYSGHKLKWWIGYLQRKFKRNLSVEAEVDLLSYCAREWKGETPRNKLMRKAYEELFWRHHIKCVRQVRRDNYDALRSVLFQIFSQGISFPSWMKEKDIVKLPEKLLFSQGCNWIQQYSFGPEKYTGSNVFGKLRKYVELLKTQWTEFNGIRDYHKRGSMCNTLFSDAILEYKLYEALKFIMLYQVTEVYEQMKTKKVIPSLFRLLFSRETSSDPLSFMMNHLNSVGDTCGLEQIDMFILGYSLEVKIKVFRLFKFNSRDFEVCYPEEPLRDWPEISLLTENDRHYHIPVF
Method in brief: as §1

OTUB1 = OTUB1 (UniProt Q96FW1)
Chain of OTUB1 (Q96FW1 whole entry): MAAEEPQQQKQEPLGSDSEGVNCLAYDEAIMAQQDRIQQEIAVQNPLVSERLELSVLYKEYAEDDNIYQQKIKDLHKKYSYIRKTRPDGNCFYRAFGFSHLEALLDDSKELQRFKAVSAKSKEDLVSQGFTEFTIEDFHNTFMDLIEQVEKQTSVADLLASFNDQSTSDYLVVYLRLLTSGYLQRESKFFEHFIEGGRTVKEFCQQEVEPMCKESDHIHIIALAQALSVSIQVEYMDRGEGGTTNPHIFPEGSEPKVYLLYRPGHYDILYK
Method in brief: as §1

OTUD4 = target: T4, OTUD4 (UniProt Q01804)
T4 sequence (whole entry): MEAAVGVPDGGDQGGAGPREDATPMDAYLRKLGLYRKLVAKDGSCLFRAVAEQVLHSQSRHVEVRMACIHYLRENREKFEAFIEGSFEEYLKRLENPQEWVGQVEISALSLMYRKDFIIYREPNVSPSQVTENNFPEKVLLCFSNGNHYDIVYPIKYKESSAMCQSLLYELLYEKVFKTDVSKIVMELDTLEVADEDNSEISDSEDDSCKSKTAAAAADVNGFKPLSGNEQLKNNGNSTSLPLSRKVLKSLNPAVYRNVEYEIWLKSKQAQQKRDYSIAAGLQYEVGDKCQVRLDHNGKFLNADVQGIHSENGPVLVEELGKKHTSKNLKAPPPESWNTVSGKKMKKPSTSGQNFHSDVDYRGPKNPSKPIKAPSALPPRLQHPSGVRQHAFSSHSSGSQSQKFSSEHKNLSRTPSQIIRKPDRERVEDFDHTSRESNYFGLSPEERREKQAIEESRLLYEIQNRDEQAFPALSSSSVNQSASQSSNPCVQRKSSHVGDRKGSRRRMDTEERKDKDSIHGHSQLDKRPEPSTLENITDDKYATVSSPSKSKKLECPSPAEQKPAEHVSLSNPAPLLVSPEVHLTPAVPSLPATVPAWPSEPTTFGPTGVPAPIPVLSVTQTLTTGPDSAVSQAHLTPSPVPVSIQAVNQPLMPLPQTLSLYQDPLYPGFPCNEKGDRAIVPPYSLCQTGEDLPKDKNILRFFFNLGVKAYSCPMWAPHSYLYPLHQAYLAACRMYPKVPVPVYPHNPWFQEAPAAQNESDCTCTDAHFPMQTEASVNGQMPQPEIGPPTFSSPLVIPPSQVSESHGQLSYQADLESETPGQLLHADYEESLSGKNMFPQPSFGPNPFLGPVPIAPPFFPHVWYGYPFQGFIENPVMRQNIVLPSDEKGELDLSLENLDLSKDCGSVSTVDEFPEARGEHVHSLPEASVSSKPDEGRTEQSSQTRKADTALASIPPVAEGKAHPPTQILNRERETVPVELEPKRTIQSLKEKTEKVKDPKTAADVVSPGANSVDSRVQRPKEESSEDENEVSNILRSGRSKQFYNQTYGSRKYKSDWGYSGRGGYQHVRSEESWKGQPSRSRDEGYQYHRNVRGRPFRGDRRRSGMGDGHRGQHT
Method in brief: as §1

OTUD5 = target: T5, OTUD5 (UniProt Q96G74)
T5 sequence (whole entry): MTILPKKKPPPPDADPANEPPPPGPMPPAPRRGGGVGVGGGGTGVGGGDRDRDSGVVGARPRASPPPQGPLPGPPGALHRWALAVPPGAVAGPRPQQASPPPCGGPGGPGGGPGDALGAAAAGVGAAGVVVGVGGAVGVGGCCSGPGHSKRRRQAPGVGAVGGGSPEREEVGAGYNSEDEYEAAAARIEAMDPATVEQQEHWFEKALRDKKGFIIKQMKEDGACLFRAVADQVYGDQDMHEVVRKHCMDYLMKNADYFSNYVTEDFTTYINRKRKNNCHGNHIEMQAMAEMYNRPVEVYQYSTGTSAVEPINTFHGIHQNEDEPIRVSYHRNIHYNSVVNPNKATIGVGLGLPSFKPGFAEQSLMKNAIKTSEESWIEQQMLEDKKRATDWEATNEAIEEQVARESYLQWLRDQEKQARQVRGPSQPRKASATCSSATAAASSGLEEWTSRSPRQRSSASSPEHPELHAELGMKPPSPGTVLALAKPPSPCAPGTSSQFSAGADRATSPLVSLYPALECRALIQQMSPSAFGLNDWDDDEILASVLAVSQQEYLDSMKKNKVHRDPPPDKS
Method in brief: as §1

Measured: log2 ratio of Biotin-Ahx-Ub-VS probe labelling

O=C(CCl)Nc1cccc(C(=O)N2CCSCC2)c1
inactive: ALG13 0.254 | ATXN3 -0.874 | EIF3F -0.466 | EIF3H 0.0708 | FAM105A 0.0218 | OTUB1 -0.523 | OTUD4 -0.0407 | OTUD5 -0.638
active: BAP1 -3.62

Reference: the supplement of paper PMC11732987, “Enantioselective OTUD7B fragment discovery through chemoproteomics screening and high-throughput optimisation” (Communications Chemistry, 2025)
